SMILES strings stand for the structures. The campaign covered roughly 2,100 compounds. About 760 (36%) were called active.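 The calls were made as follows: active = thallium-flux fluorescence traces judged by eye to show enhanced or reduced glutamate response, manual score 1 or -1, so both directions (some results past the limit were not filed as active); inactive = the rest, including fluorescent or raised-baseline compounds.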 Only a sample is shown.

A short description of the assay: thallium influx changes without GIRK channels – cell-based, HEK-293 rmGlu8, no GIRK, thallium flux, counter-screen for GIRK activator project, confirmation (AID 623868).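 Also: extra codes mark interference with 3 for fluorescent and 4 for baseline rise.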 The conditions noted are these: thallium flux fluorescence, at 10 µM, actives lie on both sides, codes: 1 enhancer, -1 blocker, 0 none, thallium stimulus containing EC20 glutamate.
For `COC(=O)c1ccc(CSc2ccc3nnc(-c4ccccc4)n3n2)o1`, the manual score is -1 (active).
The figure for `C(/C=C/C=C/Nc1ccccc1)=Nc1ccccc1` is 3 (inactive); for `CCC(NC(=O)c1ccccc1O)c1ccccc1` (stereo unspecified) it is 0 (inactive); for `Cc1nc(/N=C(\N)NC(=O)c2ccccc2)nc2ccccc12` it is 0 (inactive).
The figure for `O=C(NNC(=O)c1sccc1-n1cccc1)c1cccc(Cl)c1` is 1 (active).
Turning to `CCCN(CCC)CCCNC(=O)c1cc2c(=O)n(C)c3ccccc3c2n1C`, the manual score was 0 (inactive).
With `COC(=O)C(C)N(C(=O)c1cccc(Cl)c1)c1c(C)cccc1C` (stereo unspecified) the figure was -1 (active).
The figure for `C/C(CC(O)c1ccc2ccccc2n1)=N/O` (stereo unspecified) is 0 (inactive); for `CC(C)c1nc(N2CCN(C(=O)c3ccccc3)CC2)c(C#N)c2c1COC(C)(C)C2` it is 0 (inactive).
With `CCOC(=O)c1c(NS(=O)(=O)Cc2ccccc2)sc2c1CCCC2` the figure was 1 (active); with `Cc1ccnc(NC(=S)NC(=O)/C=C/c2ccco2)c1`, 0 (inactive); with `CSc1cccc(NC(=O)CN(c2ccccc2)S(=O)(=O)N(C)C)c1`, 0 (inactive).
Consider `O=C(c1ccco1)N1CCN(C(=O)c2cnn3c2NC(c2cccs2)CC3C(F)(F)F)CC1` (stereo unspecified), for which the manual score is 0 (inactive).
On to `NC1=NC2(CCCCC2)n2c(nc3ccccc32)N1`, for which the manual score is 0 (inactive).
For `Cc1ccc(NCC(=O)Nc2cccc(S(=O)(=O)N(C)C)c2)c(Cl)c1`, the manual score was 0 (inactive).
With `Cc1ccc(NC(=S)Nc2ccc(Cl)c(Cl)c2)c(OC(F)F)c1` the figure was 0 (inactive).
Consider `COC(=O)c1ccccc1NC(=S)NC(=O)c1ccccc1`, for which the manual score was 1 (active).
The figure for `CCC1CCCCN1CCCn1c(=S)[nH]c2ccccc2c1=O` (stereo unspecified) is 1 (active).
With `Cc1cccn2c(=O)c3cc(C#N)c(=NC(=O)c4cccnc4)n(CC4CCCO4)c3nc12` (stereo unspecified) the figure was 3 (inactive).
For `CC(C)c1ccc2occ(-c3nn[nH]n3)c(=O)c2c1`, the manual score is 0 (inactive).
In the case of `CSc1ccc(S(=O)(=O)NCc2ccccc2Cl)cc1`, the manual score is 0 (inactive).
As to `COc1ccc(-n2c(=S)[nH]c3ccccc32)cc1`, the manual score was 1 (active).
With `O=c1c2ccccc2[nH]c(=S)n1CCN1CCN(Cc2ccccc2)CC1` the figure was 1 (active).
With `Cc1cccc(S(=O)(=O)NC(Cc2c[nH]c3ccccc23)C(=O)O)c1` (stereo unspecified) the figure was 0 (inactive).
Turning to `COc1ccc(C(=O)NC(=S)NC(C)C)cc1Br`, the manual score is 0.5 (inactive).
With `CC12CC3CC(C)(C1)CC(C(=O)NC(=S)N1CCCCC1)(C3)C2` the figure was 1 (active).
With `CCOC(=O)/C(C#N)=C/C1=C(N2CCCC2)CC(C)(C)OC1` the figure was 0 (inactive); with `Cc1ccc(S(=O)(=O)N2CCN(C)CC2)cc1-c1nnc2c3ccccc3c(C)nn12`, 0 (inactive).
With `Cc1ccccc1NC(=S)NC(=O)c1cncc(Br)c1` the figure was 1 (active); with `CSCSC1=C(C#N)C(c2ccc(Cl)cc2)C(C(C)=O)=C(C)N1` (stereo unspecified), 0 (inactive); with `Oc1[nH]c2ccccc2c1N=NC(=S)NCC1CCCO1` (stereo unspecified), 1 (active).
As to `CCC(CC)c1nnc(NC(=O)C2COc3ccccc3O2)s1` (stereo unspecified), the manual score was 0 (inactive).
With `FC(F)(F)c1cnc(NNC(=S)Nc2ccc(Cl)cc2)c(Cl)c1` the figure was 1 (active); with `COc1ccc(-n2c(=O)[nH]cc(C(=O)Nc3ccc(NC(C)=O)cc3)c2=O)cc1`, 0 (inactive); with `O=C(NNC(=O)c1sccc1-n1cccc1)c1ccc(Cl)cc1`, 1 (active).
Turning to `O=C(NC(=S)Nc1ccc(Oc2ccc(Cl)cc2)cc1)c1ccccc1`, the manual score is 0 (inactive).
The figure for `Fc1cc(F)c2nc(Nc3nc4c(F)cccc4s3)sc2c1` is 1 (active).
The figure for `O=C(CCN1C(=O)COc2ccccc21)NCCCN1CCc2ccccc2C1` is 0 (inactive); for `O=C(O)c1cnc(-c2ccccc2)nc1Sc1ccccc1Cl` it is 0 (inactive).
With `CCCOc1ccc(/C=N/NC(=O)C(=O)Nc2ccccn2)cc1` the figure was 1.5 (inactive).
As to `Fc1cccc2sc(Nc3nnc(-c4ccco4)o3)nc12`, the manual score is 1 (active).
The figure for `O=C(COC(=O)CCC1CCCC1)Nc1nc2c(F)c(F)c(F)cc2s1` is 0 (inactive); for `Fc1cccc(C2NN=C(c3ccccc3)S2)c1` (stereo unspecified) it is 1 (active); for `CCOC(=O)c1c(C)n(C)c2ccc(O)c(CN3CCC(C)CC3)c12` it is 0 (inactive).
The figure for `O=C(C1CCN(S(=O)(=O)c2cccc3cccnc23)CC1)N1CC=C(c2ccccc2)CC1` is -1 (active); for `COc1cc(/C=C2/C(=O)N=C(N)N2C)cc(OC)c1OC` it is 0 (inactive); for `Cc1cc(NC(=O)COc2ccc(Cl)cc2Cl)n(-c2ccccc2)n1` it is 0 (inactive).
With `Cc1cccc(OCCn2c(=S)[nH]c3ccccc32)c1` the figure was 0 (inactive); with `COc1ccc(NC(=O)COC(=O)CC23CC4CC(CC(C4)C2)C3)c([N+](=O)[O-])c1`, 0 (inactive); with `CCOC(=O)Cc1csc(NC(=S)NC(=O)c2ccccc2Br)n1`, 1 (active).
Turning to `Fc1ccc(NC(=S)N/N=C/c2ccc(F)c(F)c2)c(F)c1`, the manual score is 1 (active).
With `S=c1[nH]ccn1-c1cccc(Cl)c1` the figure was 0 (inactive).
With `COC(=O)c1cc2sccc2n1CC(=O)N1CCCc2ccccc21`, the manual score was 0 (inactive).
Turning to `Cc1nc2c(-c3ccccc3)c(C)[nH]n2c(=O)c1Cl`, the manual score was 0 (inactive).
In the case of `O=C(CSc1ccc(-c2ccco2)nn1)c1ccccc1`, the manual score was 0 (inactive).
The figure for `CC12CC3CC(C)(C1)CC(C(=O)NC(=S)N1CCOCC1)(C3)C2` is 1 (active); for `CC12CC3(C)CC(C)(C1)CC(C(=O)NC(=S)N1CCOCC1)(C2)C3` it is 1 (active); for `O=C(CCCc1nc(-c2ccc(Cl)cc2)no1)N1CCOCC1` it is 0 (inactive).
With `COc1cccc(CNc2nc3ccccc3n2CCN2CCCCC2)c1OC` the figure was 0 (inactive); with `CC1=NN(/C(=N\c2nnc(C)s2)Nc2ccccc2)[C@H](c2cccc3ccccc23)S1`, 1.5 (inactive); with `CC(C)(C)NC(=O)C(=O)NNC(=O)c1ccc(C(C)(C)C)cc1`, 1 (active).
Turning to `CC(Sc1nc2ccccc2c(=O)[nH]1)C(=O)O` (stereo unspecified), the manual score was 0 (inactive).
`COc1ccc(/C=C/C(=O)N2CCN(S(=O)(=O)/C=C/c3ccccc3)CC2)cc1OC`: the manual score is 0 (inactive).
The figure for `CCCCn1c(=S)[nH]c2c(oc3ccc(Cl)cc32)c1=O` is 1 (active).
With `O=c1c2ccccc2[nH]c(=S)n1C1CCCCC1` the figure was 1 (active); with `CC(C)CNC(=S)NC(=O)c1ccc(Cl)cc1Cl`, 1 (active).

(Values after PubChem BioAssay AID623868 (Vanderbilt High Throughput Screening Facility, 2012).)
